Screening data from PubChem BioAssay.
An excerpt weighted towards active compounds, which were near 3.6% of everything screened.
Mdm2-MdmX inh = inhibitors of human Mdm2/MdmX interaction | O15151+Q00987 | inhibition, % at 8 µM | AID 485346 | actives 3% (n = 330,000) | SaOS-2 split-luciferase Mdm2/MdmX complementation, luminescence;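 active = inhibition of at least 50% at 8 µM in the primary screen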
Target sequence (O15151 whole entry, looked up): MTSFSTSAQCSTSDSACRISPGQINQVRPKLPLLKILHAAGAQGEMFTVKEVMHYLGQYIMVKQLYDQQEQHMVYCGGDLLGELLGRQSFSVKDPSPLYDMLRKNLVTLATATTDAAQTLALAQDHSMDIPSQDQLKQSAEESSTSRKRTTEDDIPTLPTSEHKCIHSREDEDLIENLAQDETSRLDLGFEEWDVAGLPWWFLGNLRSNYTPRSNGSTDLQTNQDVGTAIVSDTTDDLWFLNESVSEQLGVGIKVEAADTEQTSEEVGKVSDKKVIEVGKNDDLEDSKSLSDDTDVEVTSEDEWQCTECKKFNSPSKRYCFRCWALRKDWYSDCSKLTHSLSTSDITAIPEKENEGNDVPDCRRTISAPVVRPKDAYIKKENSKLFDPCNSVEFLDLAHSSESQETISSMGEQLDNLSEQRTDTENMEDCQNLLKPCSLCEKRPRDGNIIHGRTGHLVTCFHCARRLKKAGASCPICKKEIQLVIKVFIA
Target sequence (Q00987 whole entry, looked up): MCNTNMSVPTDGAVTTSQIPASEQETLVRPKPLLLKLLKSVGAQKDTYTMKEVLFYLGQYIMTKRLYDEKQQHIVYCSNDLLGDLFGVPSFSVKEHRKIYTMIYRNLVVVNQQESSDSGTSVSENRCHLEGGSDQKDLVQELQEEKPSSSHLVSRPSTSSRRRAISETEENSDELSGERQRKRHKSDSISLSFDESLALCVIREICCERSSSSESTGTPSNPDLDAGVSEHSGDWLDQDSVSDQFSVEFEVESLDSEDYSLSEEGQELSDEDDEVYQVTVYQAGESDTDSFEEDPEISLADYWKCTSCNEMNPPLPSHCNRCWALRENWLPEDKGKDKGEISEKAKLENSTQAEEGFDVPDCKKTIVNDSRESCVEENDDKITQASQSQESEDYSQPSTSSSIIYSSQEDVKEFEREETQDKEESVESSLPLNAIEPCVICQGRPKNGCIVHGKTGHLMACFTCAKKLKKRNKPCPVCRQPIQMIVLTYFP
HSP90 refold inh = HSP90 refolding inhibition in rabbit reticulocyte lysate. luciferase refolding luminescence, 3 h. AID 1789. actives 0.91% (n = 290,000). inhibition, % at 5.6 µM;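 active = inhibition above the screen-wide mean plus 3 SD, computed separately per campaign, cut at about 16% in these data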;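 note: 0% = DMSO wells and 100% = 60 µM geldanamycin wells; inhibitors lower the luminescence because luciferase stays unfolded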
Peg3 promoter = Peg3 promoter activity inhibition | HeLa PEG-Prom luciferase reporter, luminescence, overnight | inhibition, % at 20 µM | actives 1.7% (n = 360,000) | AID 588405;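 active = inhibition of at least 50% at 20 µM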
CF NFkB inh = blocks PAF-induced NF-kB reporter in cystic fibrosis cells | actives 0.86% (n = 360,000) | AID 588850 | inhibition, % at 5 µM | KKLEB NF-kB-GFP reporter, GFP fluorescence overnight;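 active = at least 50% inhibition at 5 µM, scaled per plate between neutral and stimulator controls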;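 note: PAF is a Pseudomonas aeruginosa culture filtrate used as stimulus; plate controls were PAF-stimulated DMSO wells for no effect and unstimulated DMSO wells for full effect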
LGR2 antag = Drosophila LGR2 receptor signaling inhibition; HEK293 LGR2, CRE-luciferase, bursicon-stimulated, 4 h; inhibition, % at 9.99 µM; actives 0.35% (n = 380,000); AID 720647;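 active = drop in luminescence signal, shown as inhibition above about 50% in the replicate tests, limit read from the data, passing the limit was not always enough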;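 note: agonist challenge used bursicon conditioned medium at about half maximal strength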
KKLEB tox = reduces viability of KKLEB cystic fibrosis airway cells. AID 602141. activity change (cytotoxicity), % at 5 µM. actives 0.36% (n = 360,000). KKLEB CF airway cells viability, ATPlite luminescence, overnight; stronger effect = lower value; cells stimulated with P. aeruginosa culture filtrate;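 active = corrected activity change at or below -50% at 5 µM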
Mdm2-MdmX conf = human Mdm2/MdmX binding inhibition, confirmed; luminescent assay; inhibition, % at 8 µM; actives 55% (n = 10,000); shares compounds with Mdm2-MdmX inh; in the data active = inhibition above about 40%
Full FLuc ctr = inhibits full-length luciferase, flagging false Mdm2/MdmX hits; inhibition, % at 8 µM; SaOS-2 full-length luciferase counterscreen, luminescence; shares compounds with Mdm2-MdmX inh; actives 77% (n = 6,200);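 active = mean inhibition at 8 µM reaching about 37%, which flags the compound as non-specific, limit read from the data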;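 note: p53-null SaOS-2 cells with luciferase driven by a doxycycline-inducible promoter; compound on cells about two nights before reading with doxycycline added after day one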
Starred values were filed as active, the others as inactive; nt = not tested or not shown.

SMILES	Mdm2-MdmX inh	HSP90 refold inh	Peg3 promoter	CF NFkB inh	LGR2 antag	KKLEB tox	Mdm2-MdmX conf	Full FLuc ctr
CN1CCC(N(C)S(=O)(=O)c2ccc(NC(=O)COc3cccc(Cl)c3)cc2)CC1	24	nt	11	5	-10	32	nt	nt
COc1ccc(C=C(c2nc3ccccc3s2)c2nc3ccccc3s2)cc1O	58*	2	-44	-14	-13	4	45*	63*
CC1CCCCN1S(=O)(=O)c1ccc(S(=O)(=O)N2CCN(c3ccccc3)CC2)cc1 (stereo unspecified)	57*	4	59*	14	nt	-14	-11	nt
CCOC(=O)C1=C(c2ccccc2)O/C(=C(\C(=O)OC)C(F)(F)F)S1	14	1	19	9	nt	11	nt	nt
CC(=O)c1ccc(NC(=O)c2cc(CC(C)C)nc3ccccc23)cc1	58*	2	-64	10	nt	1	66*	34
COc1ccc(/C=N/NC(=O)c2csc(-n3nc(C)cc3C(F)(F)F)n2)cc1	50*	-3	7	20	nt	-14	48*	70*
CC(=O)c1ccc(N2CCN(C(=O)/C=C/c3ccc4ccccc4n3)CC2)cc1	69*	1	5	-23	21	-2	52*	66*
Cc1ccc2nc(/C(C#N)=C\c3cc(O)ccc3[N+](=O)[O-])[nH]c2c1	12	6	15	1	1	5	nt	nt
COc1cccc(NC(=O)CSc2nc3c([nH]c4ccccc43)c(=O)n2C)c1	55*	2	59*	2	10	-17	10	nt
COc1ccc(Nc2oc(COc3ccc(C)cc3)nc2C#N)cc1	59*	-2	9	-20	nt	21	74*	61*
CC(C)(C)c1csc(NC(=O)c2ccc(Cl)s2)n1	27	-4	-287	1	nt	-11	nt	nt
Cc1noc(C)c1NC(=O)N(C)C[C@@H]1OCc2ccccc2-c2ccccc2C(=O)N([C@H](C)CO)C[C@@H]1C	nt	nt	nt	nt	2	nt	nt	nt
COc1cc(OC)c2c(-c3cccc(-c4ccc(N(C)C)cc4)c3)cc(=O)oc2c1	67*	nt	-31	33	-6	5	56*	103*
CNC[C@@H]1Oc2ccc(NS(=O)(=O)c3cccs3)cc2C(=O)N([C@@H](C)CO)C[C@@H]1C	nt	nt	nt	nt	-3	nt	nt	nt
CCCCCCCCCCCCCCCC[n+]1cccc2ccccc21	96*	0	104*	66*	6	-68*	100*	4
Cc1cccc(N(C)S(=O)(=O)c2ccc(-c3cc(C)no3)s2)c1	65*	4	-3	31	-10	-9	51*	89*
C=CCn1cc(/C=C/c2cc[n+](C)cc2)c2ccccc21	65*	8	30	-48	15	2	42*	76*
Cc1ccc(C2Oc3ccccc3C3=C2C(c2cccs2)n2ncnc2N3)cc1 (stereo unspecified)	58*	1	28	10	nt	4	70*	37*
O=C(C[C@@H]1CC[C@H]2[C@@H](COC[C@@H](O)CN2Cc2cccc(C(F)(F)F)c2)O1)NCCc1ccncc1	nt	nt	nt	nt	-19	nt	nt	nt
c1cc(C2CCCCC2)ccc1Oc1nc(N2CCOCC2)nc(N2CCOCC2)n1	63*	7	9	36	16	-6	17	nt
C#CCOCCOCCOCCNc1nc(N2CCN(C(=O)CCCCCCCCCCNC(=O)Cn3cc(C[C@@H](C)O)nn3)CC2)nc(N2CCN(C(=O)CCCCCCCCCCNC(=O)[C@@H]([C@H](C)O)n3cc(C)nn3)CC2)n1	54*	nt	-73	20	nt	-8	18	nt
Oc1ccc(/C=N/Nc2nc(-c3ccc(Cl)cc3)cc(C(F)(F)F)n2)cc1	57*	5	31	-17	nt	2	22	nt
O=C(Nc1ccc(Br)c(C(F)(F)F)c1)c1ccc(C(F)(F)F)cc1	96*	-6	-48	65*	8	-69*	59*	29
Cc1ccc(/C=N/NC(=O)c2ccc3ccccc3c2)s1	56*	4	-208	10	-34	5	68*	73*
